Shown are actives, neighbours in structure and some others; about 11% of the full set was active somewhere.
G9a inh: blocks human histone lysine methyltransferase G9a; Q96KQ7; G9a H3K9 monomethylation, AlphaScreen, 2 h; Potency, µM (series often up to 102 µM), without a hit: top-dose activity, negative = inhibition, usual class: inhibitors; 8.8% of 350,000 active; further: on the % scale 0 is the no-effect control and ±100 the full control effect; nearly all actives have a fitted effect of over 75% in size
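Signal arises when biotinylated H3K9 peptide, once monomethylated, bridges streptavidin donor and antibody-captured acceptor beads. Enzyme at 20 nM was preincubated 15 min with test compounds; peptide 500 nM and SAM 20 uM then reacted for 2 h.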
L3MBTL1 block: inhibitors of human L3MBTL1 | Q9Y468 | AlphaScreen L3MBTL1–H3K9me1 peptide binding | Potency, µM (titrated, usually from 57.1 µM), for the others: at the top dose activity, negative = inhibition, hits mostly inhibitors | 0.66% of 230,000 active | AID 485360; further: on the % scale 0 is the no-effect control and ±100 the full control effect; nearly all actives have a fitted effect of over 60% in size
Target sequence (Q9Y468 whole entry, looked up): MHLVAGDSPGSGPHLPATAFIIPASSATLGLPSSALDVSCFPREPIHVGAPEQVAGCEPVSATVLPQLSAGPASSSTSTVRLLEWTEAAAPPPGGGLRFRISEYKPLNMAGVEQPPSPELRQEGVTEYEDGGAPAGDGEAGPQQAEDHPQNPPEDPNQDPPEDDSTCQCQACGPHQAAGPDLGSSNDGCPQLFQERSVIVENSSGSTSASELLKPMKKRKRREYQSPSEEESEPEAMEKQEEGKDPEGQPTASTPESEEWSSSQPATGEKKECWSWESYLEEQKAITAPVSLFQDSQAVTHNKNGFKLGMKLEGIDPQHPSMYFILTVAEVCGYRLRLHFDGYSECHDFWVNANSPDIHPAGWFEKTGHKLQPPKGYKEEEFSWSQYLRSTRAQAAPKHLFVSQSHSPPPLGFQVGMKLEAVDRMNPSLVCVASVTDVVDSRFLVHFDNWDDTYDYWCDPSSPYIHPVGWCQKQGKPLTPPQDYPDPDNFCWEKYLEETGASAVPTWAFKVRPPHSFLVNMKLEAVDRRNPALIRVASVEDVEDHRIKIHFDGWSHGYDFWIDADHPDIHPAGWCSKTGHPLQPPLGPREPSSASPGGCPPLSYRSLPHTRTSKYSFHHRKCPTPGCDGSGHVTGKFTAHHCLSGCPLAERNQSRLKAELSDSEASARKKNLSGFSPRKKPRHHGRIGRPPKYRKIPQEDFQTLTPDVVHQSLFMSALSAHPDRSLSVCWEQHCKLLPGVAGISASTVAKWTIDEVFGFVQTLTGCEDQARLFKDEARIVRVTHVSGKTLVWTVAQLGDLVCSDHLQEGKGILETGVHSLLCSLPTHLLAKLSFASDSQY
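L3MBTL1 50 nM + b-AHA-H3(1-15)K9me1 75 nM, 30 min RT; compound added, 30 min RT; streptavidin donor/Ni-chelate acceptor beads 10 ug/mL each final, 30 min RT dark; AlphaScreen read.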
HP1b chromo inh: HP1-beta chromodomain-methylated histone interaction inhibition; P83916; AlphaScreen HP1-beta / biotin-H3K9me3 peptide binding; Potency, µM (doses to about 114 µM), without a hit: at the highest dose activity change, negative = inhibition, usual class: inhibitors; AID 540317; 0.56% of 390,000 active; further: nearly all actives have a fitted effect of over 70% in size
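AlphaScreen: HP1-beta (50 nM) preformed 30 min with biotin-H3(1-18)K9me3 peptide (50 nM) in PBS pH 7.4, 0.01% Tween-20. Compound added for 30 min at RT, then streptavidin donor/nickel chelate acceptor beads (10 ug/mL) for 30 min.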
JMJD2A Tudor: inhibitors of human JMJD2A Tudor domain. O75164. AlphaScreen JMJD2A-Tudor / H3K4me3 peptide binding. Potency, µM (titrated, usually from 114 µM), without a hit: at the highest dose activity change, negative = inhibition, most hits filed as inhibitors. 4.4% of 390,000 active. AID 504339; further: on the % scale 0 is the no-effect control and ±100 the full control effect; nearly all actives have a fitted effect of over 50% in size
BAZ2B inh: BAZ2B (human) inhibition | Q9UIF8 | AlphaScreen BAZ2B-H3K14Ac peptide displacement | Potency, µM (highest dose often 114 µM), for inactives: at the highest dose activity change, negative = inhibition, hits mostly inhibitors | 4.4% of 360,000 active | AID 504333; further: on the % scale 0 is the no-effect control and ±100 the full control effect; nearly all actives have a fitted effect of over 60% in size
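Protein-peptide AlphaScreen: BAZ2B 50 nM, b-H3K14Ac 50 nM, 1x PBS pH 7.4 + 0.01% Tween-20. Preincubation 30 min RT; cpd 30 min RT (top 110 uM); beads 20 min RT, light-protected.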
Numbers without * were called inactive; ? = inconclusive; nt = no result shown; [ ] = another dose, or the depositor's remark. The call rests on the fitted dose curve; in most records, active means well fitted inhibition curve with a large enough effect; inconclusive means small, poorly fitted or top-dose-only effect; inactive means no such curve, though single readings can be large or run the other way. Potency means the concentration at half of the fitted maximal effect.

SMILES	G9a inh	L3MBTL1 block	HP1b chromo inh	JMJD2A Tudor	BAZ2B inh
COCCNC(=O)c1cc2cc(Cl)cc(Cl)c2oc1=O	45µM*	5%	?	-6%	-3%
COCCCNC(=O)c1c(NC(=O)Cc2coc3cc(C)ccc23)sc2c1CCCC2	-6%[59 µM]	nt	46%	-8%	-3%
CCc1ccc(NC(=O)N2CCN(c3nnc(C)c4c(C)n(-c5ccc(Cl)cc5)nc34)CC2)cc1	18%[59 µM]	nt	43%	-22%	-35%
COc1cc(C(=S)N2CCOCC2)cc(OC)c1OC(=O)c1ccc(F)cc1	nt	-10%	?	-35%	?
Cc1c(NC(=S)N/N=C/c2ccc(N(C)C)cc2)c(=O)n(-c2ccccc2)n1C	9%[59 µM]	4%	-28%	-33%	-11%
Clc1ccc(N=c2ssnc2Cl)cc1	1.6µM*	-19%	?	50µM*	40µM*
COc1ccccc1CNC(=O)c1ccc(CSc2nc3ccncc3n2Cc2cccc(F)c2)cc1	?	nt	51%	-15%	-12%
CC(C)(C)OC(=O)N1CCC(c2c(C(=O)NCc3cccc(Cl)c3)cnn2-c2ccc(F)cc2)CC1	-33%[59 µM]	nt	38%	-3%	-1%[57.1 µM]
CCSc1nc2cc(S(=O)(=O)N3CCOCC3)ccc2o1	nt	4%	?	28µM*	nt
COc1ccc(CNc2nc(-c3ccccc3)nn2S(=O)(=O)c2ccccc2)cc1	29%[59 µM]	nt	87%	26%	31%
Cc1ccc([N+](=O)[O-])cc1S(=O)(=O)n1ccnc1C	?	-22%	-2%	-31%[11.4 µM]	?
O=C(CSc1ccccc1)Nc1ccc2c(c1)OCCO2	79µM*	nt	20%	-10%	-5%
CC(C)(C)c1ccc(-c2nnc(SCC(=O)NC3CCS(=O)(=O)C3)n2N)cc1 (stereo unspecified)	20µM*	nt	9%	-24%	nt
Cc1oc(-c2ccc3c(c2)OCCO3)cc1C(=O)NC(Cc1ccccc1)C(=O)O (stereo unspecified)	35µM*	-10%	20%	-15%	?
CCCOc1ccc(CNC(=O)c2oc3ccc4c(c3c2C)C(=O)CC(C)(CC)O4)cc1 (stereo unspecified)	-26%[59 µM]	nt	18%	-12%	-7%
CC(CNC(=O)CCc1cn(Cc2ccccc2Cl)c2ccccc12)c1ccccc1 (stereo unspecified)	?	nt	1%	-27%	?
Cc1oc2ccc(Br)cc2c(=O)c1-c1nn[nH]n1	?	7%	6%	?	56µM*
CCNc1ncc2nc(-c3ccc(Cl)cc3)c(=O)n(CCC#N)c2n1	-28%[0.501 µM]	nt	nt	nt	nt
Cc1nn(CC(=O)N2CCCCC2)c(=O)c2cc3occc3n12	25%[59 µM]	nt	69%	-4%	-2%
O=C(CCn1c(=O)oc2ccccc21)Nc1ccc(N2CCOCC2)cc1	21%[59 µM]	nt	0%	-12%	4%
Cc1ccc2sc(N(CCCN(C)C)C(=O)c3ccc(S(=O)(=O)N(C)C4CCCCC4)cc3)nc2c1C	32µM*	-5%	?	?	?
O=C1CC(c2ccco2)CC(O)=C1C=Nc1cc(Cl)cc(Cl)c1 (stereo unspecified)	10µM*	nt	-19%	?	?
O=C(CSc1cccc[n+]1[O-])Nc1ccc([N+](=O)[O-])cc1Cl	56µM*	4%	42%	-1%	-13%
c1ccc(-c2csc(N3CCSCC3)n2)cc1	15%	93%	29%	-15%	17%
O=C(NC1CCN(C(=S)NCc2ccco2)CC1)C1CCCCC1	?	-4%	4%	-1%	10%
SMILES	G9a inh	L3MBTL1 block	HP1b chromo inh	JMJD2A Tudor	BAZ2B inh
O=C(NC1CCCCC1)c1ccc(CSc2nc3ccncc3n2Cc2cccc(F)c2)cc1	3%[59 µM]	nt	65%	-25%	14%
S=c1[nH]nc(Cn2nnc3ccccc32)n1-c1ccc(Cl)cc1	11µM*	6%	49%	-6%	-7%
Cc1ccc2c(c1)c1c3n2CCN(C(=O)CCl)C3CCC1 (stereo unspecified)	?	-5%	-7%	?	56µM*
COc1cccc(NC(=S)N/N=C2/CCCCc3ccccc32)c1	40µM*	-30%	-29%	?	40µM*
O=C1CCc2cc([S+](=O)([O-])NC3CCOCC3)ccc2N1	nt	nt	nt	-16%	nt
CCc1ccc(NC(=O)CSc2nc(NS(=O)(=O)c3ccccc3)cc(=O)[nH]2)cc1	?	?	41%	-14%	50µM*
O=C(Nc1ccc([N+](=O)[O-])cc1)Nc1nc(-c2ccc(Cl)s2)cs1	16µM*	21%	1%	-30%	21%
CCOc1ccccc1CNC(=O)c1ccc2nc(N3CCC(C)CC3)sc2c1	-1%[59 µM]	nt	6%	-17%	2%
O=C(COC(=O)[C@H](Cc1ccccc1)NC(=O)c1cccs1)Nc1c(Cl)cccc1Cl	50µM*	5%	24%	-17%	-2%
COc1ccc(CNc2ncnc3ccc(-c4c(C)noc4C)cc23)cc1	nt	nt	nt	-31%	nt
CCOc1ccc(CNCc2c(C(=O)O)n(Cc3ccc(OC)cc3)c3ccccc23)cc1	?	nt	-2%	-29%	?
Cc1ccccc1Nc1c(-c2ccc(Br)o2)nc2ccc(Cl)cn12	-31%[59 µM]	nt	19%	-9%	-12%
CCCCOc1cccc(C(=O)N(Cc2ccc(N(C)C)cc2)C2CCS(=O)(=O)C2)c1 (stereo unspecified)	28%[59 µM]	nt	?	56µM*	-19%
COCCCNC(=O)c1ccc(Cn2c(=O)c3cccn3c3cccnc32)cc1	1%[59 µM]	nt	30%	12%	1%
CCC1CN(C(=O)N2CCC(C(=O)NCc3cccc(C)c3)CC2)c2ccccc2O1 (stereo unspecified)	-4%[59 µM]	nt	-3%	-16%	-4%
COc1ccc(Cl)cc1NC(=O)c1c(C(=O)Nc2cccc(C)c2C)sc2nc(C)cc(=O)n12	11µM*	nt	5%	-6%	-3%
N[C@@H](Cc1ccc(O)c(O)c1)C(=O)O	20µM*	nt	20µM*	40µM*	nt
Cc1cc(O)c(N=Cc2cc3c(cc2[N+](=O)[O-])OCO3)cc1C	nt	nt	-39%	3.5µM*	nt
CCCCNS(=O)(=O)c1ccc(Br)cc1N1CCC[C@H]1CO	nt	12%	75%	-4%	nt
O=C(Nc1cccc(Cl)c1)c1cccc(Oc2ccc([N+](=O)[O-])cc2Cl)c1	21%[59 µM]	-1%	12%	-29%	-33%
O=C(CN1CCN(c2ccc(O)cc2)CC1)Nc1cc(S(=O)(=O)N2CCCC2)ccc1Cl	8.9µM*	nt	?	?	?
O=C(/C=C/c1ccco1)Nc1nc(-c2ccccn2)cs1	22µM*	nt	45µM*	50µM*	28µM*
CCCCc1ccc(/C=C2\C(=O)c3ccccc3C(O)=C2C(=O)OCC)cc1	6.3µM*	-20%	nt	nt	22µM*
